Inhibition data for 40 compounds are collected here from ChEMBL document CHEMBL3433997, “St. Jude Leishmania screening dataset” (2016).

SMILES strings stand for the structures.

The target of this experiment is Glucose transporter (Leishmania mexicana) (UniProt O61059). The experiment in a line: ST_JUDE_LEISH: Cytotoxicity at 2uM final concentration against transgenic Leishmania Mexicana promastigotes LmGT2 that are glucose transport deficient and complemented with the L. Mexicana glucose transporter 2. Activity is measured by DNA content using SYBR green in vitro. It counts as functional.
In general, inhibition refers to the change of the read-out against control, counted positive when it falls. On to `Oc1ccc(-c2ccccc2)cc1CN1CCCCCC1`, for which the inhibition came out at 1%.
On to `c1cncc(CCNCc2ccc(-c3ccc(-c4nc5ccccc5[nH]4)s3)cc2)c1`, for which the inhibition came to 0.7%.
`CCN(CC)CCNC(=O)c1ccc(NC(=O)c2oc3c(Cl)cccc3c2C)cc1`: the inhibition came out at 7.44%.
With `CCCc1nc2c(N3CCCN(C(=O)NC4CCCCC4)CC3)cccc2n1Cc1ccccn1`, the inhibition was -1.29%.
The result for `COc1ccc(C(=O)NCC(C)(C)c2nc(-c3ccc(Cl)c(O)c3)c(-c3ccncc3)[nH]2)cc1OCCN(C(C)C)C(C)C` reads -1.98%.
Under `c1ccc2c(C3CCN(CCCCOc4ccc5c(c4)CCN(C4CCC4)CC5)CC3)c[nH]c2c1` stands 4.47%.
Under `OC(CNc1ccnc(Nc2cccc(Cl)c2)n1)c1cccc(F)c1` (stereo not given) stands -3.09%; under `O=C(Nc1cccc(OCc2ccccc2)c1)c1ccc(CN2CCC(Cc3ccccc3)CC2)cc1`, -0.42%.
With `O=C(/C=C/c1ccc([N+](=O)[O-])cc1)N1CCC(NS(=O)(=O)c2ccc(Br)cc2)CC1`, the inhibition is 1.17%.
`Cc1cc(S(=O)(=O)N2CCCCC(c3ccc(C(F)(F)F)cc3)=N2)c(Cl)cc1Cl`: the inhibition was -1.4%.
The result for `c1cc(CNC2Cc3ccccc3C2)cc(-c2cnc(N3CCNCC3)nc2)c1` reads 1.2%; that for `COc1ccc2nccc([C@@H](O)CN3CCC(NCc4ccc5c(c4)NC(=O)C(C)S5)CC3)c2c1` (stereo not given in full), 4.38%; that for `COc1ccc(CNCc2cccc(-c3ccc(-c4nc5cc(C(F)(F)F)ccc5[nH]4)cc3)c2)cc1`, 6%.
The result for `Cc1cc(C2CCN(CCCCNC(=O)c3ccc(-c4ccc(C(F)(F)F)cc4)cc3)CC2)c(C)cc1OCC#N` reads -0.09%.
As for `CCN(CCCN1CCCCC1)c1cc(C)nc(Nc2ccc(C)cc2C)n1`, the inhibition is 2.76%.
With `COc1ccc2nccc(N/N=C/c3ccccc3[N+](=O)[O-])c2c1`, the inhibition came to 0.03%.
On to `O=C(/C=C/c1ccc(Cl)c(Cl)c1)NCCCCCN1CCCC(CNC(=O)Nc2ccc(C(F)(F)F)cc2)C1` (stereo not given), for which the inhibition came out at 1.39%.
The result for `CCOC(=O)c1ccc(NC(=O)c2ccccc2C(=O)O)cc1` reads -0.02%.
Under `O=C(NC1CCC(N2CCC(c3nc4ccccc4s3)CC2)CC1)c1cc2ccccc2[nH]1` (stereo not given) stands -1.51%.
Take `CCCCNC(=N)Nc1ccc(OCCCOc2ccc(NC(=N)NCCCC)cc2)cc1`: the inhibition came to 0.01%.
Under `O=C(Cn1c(SCc2cccc(F)c2F)cc(=O)c2ccccc21)N(Cc1ccc(-c2ccc(C(F)(F)F)cc2)cc1)C1CCN(CCO)CC1` stands -1.32%; under `CCOCCCn1c(=N)c(C(=O)NC(C)c2ccccc2)cc2c(=O)n3cccc(C)c3nc21` (stereo not given), 3.81%.
The result for `CCN(CCCN1CCCCC1)c1cc(C)nc(Nc2ccc(F)c(C(F)(F)F)c2)n1` reads -0.24%.
Under `CC(C)CC(C)NC(=O)C1Cc2c([nH]c3ccc(F)cc23)C2(CCN(Cc3ccccc3)CC2)N1` (stereo not given) stands 7.75%; under `O=C(Cn1cc(C=C2SC(=NC3CCCC3)N(C3CCCC3)C2=O)c2ccccc21)N1CCCC1`, 0.81%.
Consider `Cc1cccc(-c2ccc(CNC3CCN(CC4Cn5c(=O)ccc6ccc(F)c4c65)CC3)cn2)c1` (stereo not given), for which the inhibition came to 1.89%.
On to `COc1ccc(CNC(=O)C2Cc3ccccc3CN2Cc2ccc3ccccc3c2)cc1` (stereo not given), for which the inhibition is -0.58%.
Under `CCOc1ccc(C(=O)Nc2ccc(-c3nc4ccccc4[nH]3)cc2)cc1[N+](=O)[O-]` stands 1.46%.
Under `COc1ccc2nccc(N3CCN(CCNCc4ccc5c(n4)NC(=O)CO5)CC3)c2n1` stands 10.1%; under `COc1c(C2CCN(CCCCNC(=O)c3ccc(-c4ccc(C#N)cc4)nc3)CC2)ccc2c1CCCC2`, 0.52%; under `CN(C)C(=O)c1cccc(COc2ccc(N3C(N)=NC(N)=NC3(C)C)cc2Cl)c1`, -0.58%.
Under `CC(=O)COc1c(C2CCN(CCCCNC(=O)c3ccc(-c4ccc(C(F)(F)F)cc4)cc3)CC2)ccc2c1CCCC2` stands 0.59%; under `CCc1cc(C(=O)c2cccc(C)c2)c(NC(=O)CN2CCN(C(=O)c3ccco3)CC2)s1`, 2.44%; under `O=C(NC(NC(=S)Nc1ccc([N+](=O)[O-])cc1)C(Cl)(Cl)Cl)c1cccc(Cl)c1` (stereo not given), -0.06%.
For the compound `COc1ccc(-c2ccc(NC(=O)c3ccccc3)cc2)cc1CN1CCCN(C)CC1`, the inhibition is -1.41%.
The result for `COc1ccc(NC(=O)c2csc(-c3cc(NC(=O)c4ccnc(N5CCCC5)c4)ccc3C)c2)cc1N1CCN(C)CC1` reads -1.28%.
For `CC(=O)Nc1ccc(OCCN(Cc2ccccc2C(F)(F)F)c2ccc(C#N)c(C(F)(F)F)c2)cc1`, the inhibition was found to be 28.2%.
The result for `O=C(c1cncc(-c2ccccc2)c1)N(Cc1cncn1Cc1ccccc1F)CC1CC1` reads -0.58%; that for `Clc1ccccc1OCc1ccccn1`, 2.66%.
On to `CC(C)CNCc1cccc(-c2ccc(CNc3ccc(C(=O)c4ccccc4)cc3)cc2)c1`, for which the inhibition is -1.03%.
